Data published in the supplement of paper PMC6555819.

How the values were obtained:
Assay in all cases: PBM binding z-score (relative to random genomic background probes); higher = stronger binding; sequences stand for … in GC…GCGATTGACAGCGTAGAATGAAGG
[1] = tested on: RARb homodimer (NR concentration 270 nM)
Summary of the method: (§1)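 Probes were double-stranded and carried 34-nt variable regions with direct-repeat seeds, single-nucleotide variants, half-site ablations and random human genomic background sequences, printed on custom Agilent 4×180K protein-binding microarrays. Arrays were incubated 1 h with ligand-free nuclear receptor dimers in PBS pH 7.4, 2% milk, 0.02% Triton X-100, 1 mM DTT, 0.2 mg/mL BSA and 0.4 mg/ml salmon testes DNA. Antibodies against each partner (one per run) detected binding, and scanned fluorescence was regression-normalized. Binding z-scores use the random background probes as reference.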

[2] = tested on: RARg:RXRa (NR concentration 270 nM, RXRa partner concentration 90 nM)
Summary of the method: as §1

[3] = tested on: RARg homodimer (NR concentration 270 nM)
Summary of the method: as §1

[4] = tested on: RXRa DBDmut IVT, anti-RXR (DBD mutation: RXRa K156A/R161A, NR concentration 90 nM)
Summary of the method: as §1

[5] = tested on: RXRa homodimer (NR concentration 180 nM)
Summary of the method: as §1

[6] = tested on: THRa:RXRa (NR concentration 90 nM, RXRa partner concentration 90 nM)
Summary of the method: as §1

[7] = tested on: THRa homodimer (NR concentration 90 nM)
Summary of the method: as §1

[8] = tested on: VDR:RXRa (NR concentration 270 nM, RXRa partner concentration 90 nM)
Summary of the method: as §1

[9] = tested on: VDR homodimer (NR concentration 270 nM)
Summary of the method: as §1

Sequence	PBM binding z-score [1]	PBM binding z-score [2]	PBM binding z-score [3]	PBM binding z-score [4]	PBM binding z-score [5]	PBM binding z-score [6]	PBM binding z-score [7]	PBM binding z-score [8]	PBM binding z-score [9]
CGTCCAAGTTCAAAGGTCAGTGAAGAGATGACGG	4.6	7.24	6.28	4.85	8.41	3.84	0.506	6.37	5.47
GCTCGGAGGCCAAGGTCAGAGCTTTGTCCGTAGA	3.1	2.72	3.69	0.649	1.93	2.64	1.27	1.16	0.281
TCATATAGATAAAGGTGAAAGTCGAACGATATGA	1.08	1.29	1.2	1.18	1.9	0.819	-0.268	0.945	-0.308
TGAAAGAGGTTATAAGATCAGGGAACGTTGCAAA	0.261	2.01	1.15	0.022	2.37	0.935	-0.921	0.894	-0.105
ATCGAAAGGTCGTAAGGTGAGTATACAGAAAGGC	3.06	4.61	3.87	1.72	5.29	3.35	1.64	3.26	1.24
GCTCGGAGGACAAGGTCAGAGCGTTGTCCGTAGA	2.97	3.26	3.69	0.33	2.43	2.89	1.25	1.67	0.555
CTACCAAGGTGAAGAAGGTCGTTGATTACTATTC	1.74	1.35	1.07	0.727	1.34	2.13	0.885	4.25	1.34
TAGCCTAGGTCATGGGGCCAGTATAGTACGCATC	3.29	4.5	4.7	0.621	3.6	3.49	1.43	2.69	1.05
AGAATGAGGTTATTAAGATCATGGAATTGCGGTC	0.78	1.25	0.948	1.87	1.73	2.17	0.524	3.3	1.5
GCTTGTAGATCACGGTTAAGAAAGACTAAGCTAA	-0.369	-0.304	-0.36	0.053	-0.526	-0.523	-1.01	-0.34	-0.582
CCGAGTAGGTTATGGGGCATTCACGCAACGGTGA	0.898	0.542	0.597	-0.117	0.816	0.155	-0.0267	-0.0125	0.416
CGTCCAAGGTCATGGTCAGTGAAAGAGACTCGAA	4.01	6.19	6.11	3.84	5.98	3.92	2.89	4.3	2.52
CAAACTCGGTCACCGGAAGGTCAAAGTCCGCATG	5.22	6.88	6.29	1.12	4.82	3.44	1.59	4.77	2.65
CCAGACAGGTGAGAAGGCAACTCAGCCTCGATTA	0.103	0.0395	0.271	0.0472	0.0532	-0.202	-0.363	-0.345	0.221
CCGAGTAGGTTAGGGGGCATTCAGGCAACGGTGA	2.12	2.21	1.79	1.54	2.03	2.4	1.37	2.93	2.8
GCTTGTAGATCTAGGTTAAGAAAGACTAAGCTAA	-0.325	-0.324	-0.326	-0.252	-0.074	0.276	-0.767	-0.392	-0.721
TCATATAGGTAAAAAGTGAAAGTCGGTGTGGTAA	0.0434	0.226	-0.0939	2.01	0.563	-0.0757	-0.132	0.783	0.435
CATACAGGGTCAGCTAGGCCAGAGGAGGGACGGC	3.12	4.3	4.65	1.64	4.14	2.75	0.692	3.53	1.36
GCAGACAGGTGAAACGCAGGTAACTCCGGGTGGC	0.0338	0.702	-0.185	-0.71	0.572	1.32	-0.603	-0.595	-0.791
ATTAGTTGGTCAGCTGAGGTCACACACAATTCGG	4.56	4.39	4.28	1.58	4.35	5.05	5.22	4.76	4.18
ATCGAAAGGTCGAAGGTGAGAATACCCACCCGAA	2.62	4.34	4.24	1.42	5.85	2.23	-0.0436	2.7	0.515
ATTCAAAGTTCATCTAGGTAACGTAAGATATGCT	3.89	5.29	5.82	4.6	4.46	3.13	0.475	4.93	4.9
GATACAGGGTCAAGGCCAAAGTACGCGTATTGAT	3.82	5.66	5.29	2.45	6.07	3.76	1.43	4.44	2.52
ACTAGCAGGCCAAGCTTGGGTCACTCAAACAAAG	2.07	2.09	1.49	-0.187	0.849	2.18	0.602	0.122	-0.227
TCTATAAGTTGATTAGGGCAACCGAAACAGCGGA	0.772	0.61	0.741	1.23	0.5	1.11	0.212	0.463	0.543
TCTAGTTGGTCAAAGGTCACACTCTCGAAATGCG	5.1	6.72	5.71	1.96	7.91	4.01	2.1	5	2.53

Sequence	PBM binding z-score [1]	PBM binding z-score [2]	PBM binding z-score [3]	PBM binding z-score [4]	PBM binding z-score [5]	PBM binding z-score [6]	PBM binding z-score [7]	PBM binding z-score [8]	PBM binding z-score [9]
ATACCAAGGTGATCGGGAGGTCGTTGATACTAAC	1.96	2.79	0.879	0.167	1.44	2.58	1.27	2.58	1.99
ACTTACGGGTCAACGAGGTTATATCACGCGTATA	3.73	5.37	4.95	2.74	6.14	4.04	1.45	7.44	3.3
CAAGCTAGGTCACAGAGGTCAAAGTCCGTGCGTA	5.82	7.64	8.36	3.42	8.42	4.64	2.65	8.14	7.28
TCTCGAAGGACACGAAGGTCAGAGCTTTCCAGAG	3.75	2.99	3.73	0.817	1.94	2.03	0.331	1.86	0.435
AGAAAGAGGGCACGCTGAGTTGATAGCAGAGTAG	1.64	2.5	3.08	1.36	1.83	1.5	-0.338	2.39	1.23
AGAATGAGGTGAAGATCAGGGAAACAGAATACAT	0.949	1.15	1.09	-0.551	1.05	2.77	1.32	0.178	0.103
CCGACTGGGGCAAAGGTTACCCTACTCAGTACGA	1.96	3.01	1.49	-0.029	3.13	1.72	0.249	1.23	0.136
TCTAGTTGTTCAAAGGTCACACACTCGAAATGCG	5.28	6.3	6.07	2.05	7.19	4.11	2.21	4.95	2.78
TCATATAGGTAAAAGGTTAAAGTCGGTGTGGTAA	2.41	3.05	1.54	2.12	4.88	2.27	0.509	2.73	0.746
CCAACTGGGGCAAAGGTTACCATACTCAGTACGA	2.56	3.77	2.06	0.365	4.41	1.84	0.0572	1.7	0.0335
ATCGAAAGTTCGAGGTGAGTATAGAGAAAGGGAA	1.28	1.69	2.19	1.85	1.41	1.7	0.158	1.16	1.09
TCTTGTACATCAATAGAGGTTAAGAAAGTGCGCT	1.31	0.893	0.714	1.08	1.46	1.52	-0.338	2.07	-0.116
AATACATGGTCATCGTAGGCCAGAGTACGCACAG	0.899	0.696	1.26	-0.177	0.994	1.25	-0.339	0.347	0.322
AGAATGAGGTTAAGATCTGGGAAACAGAATACAT	0.808	2.11	1.54	1.04	2.48	2.26	0.582	1.13	0.27
CCTAGCAGGCCGATCTGGGTCACTCAAGGCTTGA	1.59	0.546	0.594	-0.129	0.768	2.97	0.256	0.114	-0.162
CATACAGGGTCAGCTGGGCCAGAGTAGGGACGGC	3.31	4.6	4.97	1.48	4.64	3.12	0.678	3.63	1.18
CATACAGGGTCAGCTAGGCCAGAGTAGGGACGGC	3.14	4.44	4.26	1.44	4.42	3.1	0.753	3.8	1.32
TCAGACAGGTTAAGGTAACTCAGGTACGCAGTCG	1.33	1.22	1.08	1.43	1.57	3.11	2.5	1.53	0.557
TCTTGTAGATCAGCAGGTTAAGCAAGCTGGCCAA	-0.0177	-0.192	-0.525	0.455	0.213	-0.00536	-0.897	0.275	-0.751
ATCGAAAGGTCGACGAGGTGAGTTTACACCGTTT	3.04	4.11	3.94	1.48	4.05	3.8	0.782	5.25	2.35
ATCTCTAGGTAACAAGTTCAGCGAAAGAGAGGAC	2.17	2.04	1.72	0.87	1.27	1.74	0.96	2.45	3
ATCTCTAGGTACCAAGTTCAGTGAAAGAGAGGAC	1.51	0.686	0.865	1.27	0.546	0.926	0.692	1.64	2.26
ACTTGTTGGTCAGCTGAGGTCACACACAATTCGG	4.48	4.18	4.01	1.38	3.99	5.15	5.03	4.61	3.16
TCTGCTAGGTCAACGATGGTCAGCTGATCTGCTA	3.36	4	4.88	0.835	2.52	2.99	0.473	1.73	-0.511
TCTTGTAGATCAAAGGTTAAGCAAGCCGAAGCCT	1.9	1.98	0.759	0.824	3.56	1.51	-0.503	1.65	-0.138
GATACAGGGTCAAGGCCAGAGTGCGCGTATTGAT	3.82	5.48	5.27	2.42	5.94	3.42	1.27	4.23	2.96
